This note sets out measurements from PubChem BioAssay (NCI).

Some test systems named below: NCI-H23 lung; NCI-H226 lung; NCI-H322M lung; HOP-62 NSCLC; NCI-H460 lung; HOP-92 NSCLC; NCI-H522 lung; A549/ATCC NSCLC; 786-0 renal; COLO 205 colon; DU-145 prostate; K-562 leukemia; MALME-3M melanoma; MDA-MB-231 breast; RXF 393 renal; SF-268 CNS; SF-295 CNS; SF-539 CNS; UACC-257 melanoma; M14 melanoma.
What all share (test): NCI-60 one-dose screen, 48 h (100 = growth as untreated, 0 = no growth, -100 = all killed)
Holding throughout (conditions): 10 µM unless noted

This is part of a sample that, as a whole, favours compounds with a hit. Of some 83,000 tested, about 20% had one in any assay.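 For each line, cells grew in 96-well plates with the test compound present at a single concentration for 48 hours.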 Unmarked numbers belong to inactive results. Activity calls are given as the source filed them. Rule for the calls: active = growth percent below 10; inactive = the rest.

On to `Nc1cc(F)ccc1[N+](=O)[O-]`, for which the growth in the assay on NCI-H23 lung was 103%; with NCI-H226 lung it was 95.9%; in the assay with NCI-H322M lung, 92.6%; in the assay with HOP-62 NSCLC, 110%; in the assay with NCI-H460 lung, 103%; in the assay on HOP-92 NSCLC, 89.5%. Further, the growth is 106% with NCI-H522 lung; 116% in the assay with A549/ATCC NSCLC; 94.1% with 786-0 renal; 116% in the assay with COLO 205 colon; 117% in the assay with DU-145 prostate; 114% in the assay with K-562 leukemia. In addition, the growth in the assay on MALME-3M melanoma is 108%; in the assay with MDA-MB-231 breast it was 105%; in the assay on RXF 393 renal, 94.3%; in the assay on SF-268 CNS, 111%; with SF-295 CNS, 108%; with SF-539 CNS it was 101%. For the same compound, the growth in the assay on UACC-257 melanoma is 118%.

Turning to `COc1cccc2c1Cc1ccccc1-2`, the growth with NCI-H23 lung was 94.9%; with NCI-H226 lung, 94.4%; in the assay with NCI-H322M lung it was 114%; with HOP-62 NSCLC it was 113%; in the assay on NCI-H460 lung it was 110%; with HOP-92 NSCLC it was 106%. Moreover, the growth in the assay on NCI-H522 lung is 103%; with A549/ATCC NSCLC, 107%; with 786-0 renal, 110%; in the assay on COLO 205 colon it was 109%; with DU-145 prostate, 106%; in the assay on K-562 leukemia, 94.4%. Besides, the growth was 117% in the assay with MALME-3M melanoma; 93.6% in the assay on MDA-MB-231 breast; 97.9% in the assay with RXF 393 renal; 99.8% with SF-268 CNS; 103% in the assay on SF-295 CNS; 107% in the assay with SF-539 CNS. Moreover, the growth in the assay with UACC-257 melanoma was 102%.

As for `O=C(OC1CCCC1)c1ccccc1Cl`, the growth with NCI-H23 lung is 106%; in the assay with NCI-H226 lung, 104%; with NCI-H322M lung it was 99.7%; with HOP-62 NSCLC, 97.1%; in the assay with NCI-H460 lung it was 101%; in the assay on HOP-92 NSCLC, 96.2%. Besides, the growth was 93.1% in the assay on NCI-H522 lung; 105% in the assay on A549/ATCC NSCLC; 101% in the assay on 786-0 renal; 107% in the assay with COLO 205 colon; 109% with DU-145 prostate; 106% with K-562 leukemia. In addition, the growth was 102% in the assay with MALME-3M melanoma; 97.3% in the assay with MDA-MB-231 breast; 112% in the assay on RXF 393 renal; 104% with SF-268 CNS; 100% in the assay on SF-295 CNS; 98.6% with SF-539 CNS. In the assay on UACC-257 melanoma, the growth was 109%.

Take `CCCCNC(=O)c1ccc(OCC)cc1`: the growth in the assay with NCI-H23 lung was 101%; in the assay on NCI-H226 lung it was 96%; in the assay with NCI-H322M lung, 102%; with HOP-62 NSCLC it was 101%; with NCI-H460 lung, 103%; in the assay with HOP-92 NSCLC, 93.1%. Also, the growth with NCI-H522 lung was 95.6%; with A549/ATCC NSCLC it was 98.6%; in the assay with 786-0 renal, 98.3%; in the assay on COLO 205 colon it was 106%; in the assay with DU-145 prostate, 108%; with K-562 leukemia, 112%. The growth is 101% in the assay with MALME-3M melanoma; 108% with MDA-MB-231 breast; 109% in the assay on RXF 393 renal; 106% in the assay with SF-268 CNS; 106% with SF-295 CNS; 104% with SF-539 CNS. The growth in the assay with UACC-257 melanoma was 102%.

As for `CCN(Cc1ccc(Cl)c(Cl)c1)c1ccc2nc(N)nc(N)c2c1C`, the growth in the assay with NCI-H23 lung is -76.6% (active); in the assay with NCI-H226 lung, -62.2% (active); in the assay on NCI-H322M lung it was -94.3% (active); with HOP-62 NSCLC, -74.2% (active); with NCI-H460 lung it was -95.8% (active); in the assay on HOP-92 NSCLC it was -90.9% (active). Moreover, the growth in the assay with NCI-H522 lung is -64.7% (active); in the assay with A549/ATCC NSCLC it was -55.9% (active); in the assay on 786-0 renal, -89.5% (active); in the assay on COLO 205 colon, -96.1% (active); in the assay with DU-145 prostate, -85.5% (active); with K-562 leukemia it was -83.9% (active). The growth is -84% (active) in the assay on MALME-3M melanoma; -84.9% (active) in the assay with MDA-MB-231 breast; -80.1% (active) in the assay on RXF 393 renal; -70.1% (active) with SF-268 CNS; -62.8% (active) with SF-295 CNS; -97.8% (active) with SF-539 CNS. Moreover, the growth in the assay with UACC-257 melanoma was -77.7% (active).

Regarding `CCCNS(=O)(=O)c1ccc(Cl)cc1`, the growth in the assay on NCI-H23 lung is 104%; in the assay on NCI-H226 lung, 113%; with NCI-H322M lung it was 93.6%; with HOP-62 NSCLC, 86.6%; in the assay with NCI-H460 lung, 103%; in the assay with HOP-92 NSCLC, 104%. Besides, the growth was 96.6% with NCI-H522 lung; 94.5% in the assay on A549/ATCC NSCLC; 97.6% in the assay with 786-0 renal; 102% in the assay on COLO 205 colon; 109% in the assay with DU-145 prostate; 104% in the assay with K-562 leukemia. Further, the growth with MALME-3M melanoma was 105%; in the assay with MDA-MB-231 breast it was 102%; with RXF 393 renal, 114%; in the assay on SF-268 CNS it was 106%; in the assay on SF-295 CNS, 87.8%; with SF-539 CNS, 98.1%. In addition, in the assay with UACC-257 melanoma, the growth was 101%.

`O=C(O)C1CCCN1C(=O)OCc1ccccc1` (configuration not stated): the growth with NCI-H23 lung was 104%; in the assay on NCI-H226 lung it was 108%; in the assay on NCI-H322M lung, 104%; in the assay on HOP-62 NSCLC, 127%; in the assay with NCI-H460 lung, 102%; with HOP-92 NSCLC, 122%. Besides, the growth is 85.6% in the assay with NCI-H522 lung; 93.7% in the assay with A549/ATCC NSCLC; 106% in the assay on 786-0 renal; 107% with COLO 205 colon; 118% in the assay on DU-145 prostate; 99.1% with K-562 leukemia. The growth in the assay on MALME-3M melanoma is 108%; in the assay on MDA-MB-231 breast, 128%; in the assay with RXF 393 renal it was 139%; with SF-268 CNS, 107%; in the assay on SF-295 CNS, 107%; with SF-539 CNS, 107%. In addition, in the assay on UACC-257 melanoma, the growth is 105%.

On to `ClCC(Cl)C1CCC(Cl)C(Cl)C1` (configuration not stated), for which the growth in the assay with NCI-H23 lung is 105%; in the assay with NCI-H226 lung, 119%; in the assay with NCI-H322M lung, 107%; with HOP-62 NSCLC, 111%; in the assay with NCI-H460 lung, 107%; with HOP-92 NSCLC it was 105%. Also, the growth was 102% in the assay with NCI-H522 lung; 98.2% with A549/ATCC NSCLC; 96.8% with 786-0 renal; 109% in the assay on COLO 205 colon; 102% with DU-145 prostate; 105% in the assay on K-562 leukemia. In addition, the growth in the assay with MALME-3M melanoma was 99.5%; in the assay with MDA-MB-231 breast, 113%; with RXF 393 renal, 125%; in the assay on SF-268 CNS, 98.1%; in the assay with SF-295 CNS, 95.9%; with SF-539 CNS, 96.6%. Besides, the growth in the assay with UACC-257 melanoma and in the assay on M14 melanoma was 101% each time.

For `CCCCCCCCCCC(=O)CCCCCCCCCC`, the growth in the assay on NCI-H23 lung was 102%; in the assay on NCI-H226 lung it was 103%; with NCI-H322M lung, 109%; in the assay with HOP-62 NSCLC, 92.3%; in the assay with NCI-H460 lung, 102%; in the assay with HOP-92 NSCLC it was 148%. Further, the growth in the assay with NCI-H522 lung is 96.7%; in the assay with A549/ATCC NSCLC, 98.4%; in the assay on 786-0 renal, 99.1%; in the assay on COLO 205 colon, 107%; in the assay on DU-145 prostate, 111%; in the assay on K-562 leukemia, 103%. The growth with MALME-3M melanoma was 99.1%; with MDA-MB-231 breast it was 119%; in the assay with RXF 393 renal, 113%; in the assay on SF-268 CNS it was 108%; in the assay with SF-295 CNS, 93.7%; in the assay on SF-539 CNS, 98.1%. Besides, in the assay on UACC-257 melanoma, the growth was 101%.
